# In the library only some 0.77% were active in any assay of this set; here they are far more common.
# RmlCD inh 1536: M. tuberculosis RmlC/RmlD coupled enzyme inhibitors, primary screen, biochemical, compound mixtures, 384-well, from 1536-well plates; 160,000 tested, 0.03% active; inhibition, % at 3.6 µM; dTDP-4-dehydrorhamnose reductase (Mycobacterium tuberculosis (strain ATCC 25618 / H37Rv)) …; RmlC+RmlD coupled enzyme assay, percent inhibition; primary screen in compound mixtures; in the data active means inhibition mostly above about 34%, no sharp cut-off
# RecA intein inh: Mtb RecA intein splicing inhibitors, primary screen, biochemical, fluorescence, HTS | 290,000 tested, 0.75% active | cell-free RecA intein splicing | Protein RecA (Mycobacterium tuberculosis (strain ATCC 25618 / H37Rv)), P9WHJ3 | inhibition, % (concentration not given with the values); in the data active means inhibition above about 30%
# Target sequence (P9WHJ3 whole entry, looked up): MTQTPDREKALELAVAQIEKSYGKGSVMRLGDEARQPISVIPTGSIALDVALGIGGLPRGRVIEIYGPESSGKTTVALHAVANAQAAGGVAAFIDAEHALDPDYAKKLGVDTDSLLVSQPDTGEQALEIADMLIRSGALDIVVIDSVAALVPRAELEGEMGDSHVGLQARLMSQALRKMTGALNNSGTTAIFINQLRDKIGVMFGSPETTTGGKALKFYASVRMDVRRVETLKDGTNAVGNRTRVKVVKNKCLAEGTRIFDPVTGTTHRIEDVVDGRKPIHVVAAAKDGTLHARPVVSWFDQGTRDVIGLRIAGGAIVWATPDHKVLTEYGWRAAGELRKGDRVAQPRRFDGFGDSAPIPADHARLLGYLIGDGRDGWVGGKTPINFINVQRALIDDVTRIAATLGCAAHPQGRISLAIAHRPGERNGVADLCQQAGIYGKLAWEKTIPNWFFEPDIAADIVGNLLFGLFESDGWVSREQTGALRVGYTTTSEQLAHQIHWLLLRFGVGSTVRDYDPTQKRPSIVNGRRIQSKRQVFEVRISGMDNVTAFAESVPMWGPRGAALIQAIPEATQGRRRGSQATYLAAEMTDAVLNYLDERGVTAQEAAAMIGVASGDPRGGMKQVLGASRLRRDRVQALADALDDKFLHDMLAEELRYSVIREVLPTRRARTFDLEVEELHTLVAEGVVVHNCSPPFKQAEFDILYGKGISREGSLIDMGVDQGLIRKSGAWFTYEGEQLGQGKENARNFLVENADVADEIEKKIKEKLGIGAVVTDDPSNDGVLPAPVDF
# A number is an active result; i = inactive; nt = no result shown.
SMILES,RmlCD inh 1536,RecA intein inh
Cc1cc(NC(=O)c2ccco2)ccc1-n1cnnn1,i,nt
Cc1onc(-c2c(Cl)cccc2Cl)c1C(N)=O,i,nt
Cc1nnc(Sc2cc(NCCO)c([N+](=O)[O-])c3nonc23)s1,i,93
Cc1cnc(C(=O)OC(C(=O)Nc2cc(C(F)(F)F)ccc2Cl)c2ccccc2)cn1 (stereo not given),nt,i
O=[N+]([O-])c1c(NCCCO)cc(Sc2nc3ccccc3s2)c2nonc12,i,i
Cc1ccc(-c2nnnn2-c2ccc(C)cc2)cc1,i,i
CC(=O)Nc1ccccc1NC(=O)C/C(C)=N/NC(=O)c1ccc([N+](=O)[O-])c(Cl)c1,nt,i
COc1cccc(CN2CC(C(=O)NCCCn3cccn3)CCC2=O)c1 (stereo not given),nt,i
Cc1cccc(N2C(=O)CC(N3CCOCC3)C2=O)c1 (stereo not given),i,i
CN(C)c1ccc(C(=O)n2nnc3ccccc32)cc1,i,49
O=C(O)Cc1sc(Nc2cccc3ccccc23)nc1-c1ccc(Cl)cc1,nt,i
O=C1NC(c2ccc(-c3ccccc3[N+](=O)[O-])o2)C(C(=O)c2ccc(F)cc2)C(O)(C(F)(F)F)N1 (stereo not given),i,83
CC(=O)Nc1sc(/C(C#N)=C/c2ccc(Cl)c(Cl)c2)nc1-c1ccc(C)cc1,75,nt
Cc1onc(-c2c(Cl)cccc2Cl)c1C(=O)n1nnc2ccccc21,nt,37
O=C1/C(=C/c2ccccc2)N=C(N2CCOCC2)N1c1cccc(Cl)c1,nt,i
Cc1ccc(C(=O)n2nnc3ccccc32)cc1,nt,i
Cc1c2ccccc2nc2c(F)c(N(C)C)c(F)c(F)c12,i,i
Cc1onc(-c2ccccc2)c1C(=O)N1CCCN2C(=O)c3ccccc3C21 (stereo not given),i,nt
CC1C(C)N1CC(O)Cn1ccnc1[N+](=O)[O-] (stereo not given),i,i
O=C(Oc1ccc2ccccc2c1)c1ccco1,i,35
O=c1cccccc1NCc1ccccc1,i,i
COC(=O)c1cn(Cc2ccccc2C)nn1,nt,i
COC(CN(C(=O)CCl)C(C(=O)NC1CCCCC1)c1ccc(C)cc1)OC (stereo not given),nt,32
COc1ccccc1C(=O)NC(=S)Nc1ccc(NC(=O)c2ccco2)cc1,i,i
Nc1ccc(Br)c2c1C(=O)c1ccccc1C2=O,nt,i
SMILES,RmlCD inh 1536,RecA intein inh
CCSCCOC(=O)C1=C(C)N(C)C(=O)NC1c1ccc2c(c1)OCO2 (stereo not given),nt,i
O=C(CSc1nc2ccccc2nc1SCC(=O)N1CCCCC1)N1CCCCC1,i,i
CC(C)CCn1c(N)c(C(=O)NCc2cccs2)c2nc3ccccc3nc21,i,88
COc1ccc(C(C(=O)NC2CCCCC2)N(C(=O)CCl)c2ccc(C)cc2)cc1 (stereo not given),nt,i
COc1ccc(/C=N/Nc2nc(-c3ccc(C)cc3)c(NC(C)=O)s2)cc1OC,i,i
Cc1cc(OCC(=O)NCCCN2CCCC2=O)c2c(C)c(C)c(=O)oc2c1,nt,i
COC(=O)c1cc(=O)c2cccc(OC)c2[nH]1,62,i
O=C(Cc1ccc(F)cc1)OCn1nnc2ccccc2c1=O,i,i
O=C(COC(=O)c1ccco1)c1ccc2ccccc2c1,nt,i
CCOC(=O)COc1ccc(C(c2c(C)[nH][nH]c2=O)c2c(C)[nH][nH]c2=O)cc1,nt,i
CC1Oc2cc3c(-c4c(O)cc(O)c5c(O)c6c(cc45)OC(C)C(C)C6=O)c(O)cc(O)c3c(O)c2C(=O)C1C (stereo not given),i,87
CN(C)n1cccc1/C=C(\C#N)S(=O)(=O)c1cccc(Cl)c1,i,i
CCc1ccc(NC(=O)/C(C#N)=C\c2ccc(OC)c(C(=O)O)c2)cc1,i,i
Cc1ccc(Oc2ncnc3sccc23)cc1,i,i
Cc1cc(C)cc(S(=O)(=O)c2cnc3ccccc3n2)c1,i,32
O=C(COC(=O)c1cccc2c1C(=O)c1ccccc1C2=O)NC1CCCCC1,i,i
Cc1cccnc1NC(=O)C1CCN(S(=O)(=O)c2ccc3ccccc3c2)CC1,nt,i
Cc1c(C(=O)NCCO)sc2nc3n(c(=O)c12)CCC3,nt,i
CCOC(=O)C(CC(=O)O)NCc1ccco1 (stereo not given),i,i
CCO[C@@H]1OC(C(=O)NC2CC2)=C[C@H](c2ccccc2)[C@H]1CCCO,nt,i
COc1cccc(/C=N/NC(=O)c2cc3c(OC)cccc3[nH]2)c1O,69,i
Cc1cccc(OCC(=O)Nc2ccccc2N2CCCC2)c1C,nt,i
Nc1ccc(O)c2c1C(=O)c1ccccc1C2=O,i,42
CN(C)c1c2ccccc2nc2c(F)c(F)c(F)c(F)c12,41,i
O=C(COc1ccccc1)NCCS(=O)(=O)N1CCN(c2ccccc2)CC1,nt,i
O=C(COC(=O)c1ccc2c(c1[N+](=O)[O-])C(=O)c1ccccc1C2=O)NC1CC1,i,71
Cc1onc(-c2ccccc2)c1-c1nc2cc(Cl)ccc2c(=O)o1,nt,36

# Screening results (PubChem)
